Reference: PubChem BioAssay (NCATS)
Results filed as inconclusive are left out. A call without a number means that no potency is given here. Active and inactive are the calls of the source. The call rests on the fitted dose curve; in most records, active means well fitted curve in the direction sought with a large enough effect; inconclusive means small, poorly fitted or top-dose-only effect, or another doubt; inactive means no such curve, though single readings can be large; an effect the other way counts as inactive or inconclusive.

How the values were obtained:
[1] = qHTS of pediatric cancer cell lines to identify multiple opportunities for drug repurposing: Primary screen for LAN-5 cells (AID 1347100); further: potency means the concentration at half of the fitted maximal effect
Summary of the method: (§1)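 Cells (500-1,000/well) in growth media were settled 5 h at 37 degrees C, then given compounds for 48 h. Viability was read as CellTiter-Glo luminescence. Primary runs used MIPE at 11 points (0.78 nM-46 µM) and NPC at 8 points (0.59 nM-46 µM); follow-ups used 11 points.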

[2] = qHTS of pediatric cancer cell lines to identify multiple opportunities for drug repurposing: Primary screen for BT-12 cells (AID 1347101); further: nearly all actives have a fitted effect of over 25% in size; further: potency means the concentration at half of the fitted maximal effect
Summary of the method: (§2)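 Cells (500-1,000/well) rested 5 h, then received compounds for 48 h; metabolically active cells were measured by CellTiter-Glo luminescence. Final concentrations spanned up to 46 µM (MIPE, 11-point) or 0.59 nM-46 µM (NPC, 8-point) in primary screens, 11-point in follow-ups.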

[3] = qHTS of pediatric cancer cell lines to identify multiple opportunities for drug repurposing: Primary screen for MG 63 (6-TG R) cells (AID 1347105); further: nearly all actives have a fitted effect of over 50% in size; further: potency means the concentration at half of the fitted maximal effect
Summary of the method: (§3)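 Cells seeded at 500-1,000 cells/well in growth media, rested 5 hours at 37 degrees C, 5% CO2, then dosed; MIPE compounds at 11-point (from 0.78 nM) and NPC at 8-point (from 0.59 nM) final concentrations. Viability by CellTiter-Glo luminescence after 48 hours.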

[4] = qHTS of pediatric cancer cell lines to identify multiple opportunities for drug repurposing: Primary screen for control Hh wild type fibroblast cells (AID 1347106);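 further: series mostly up to about 46 µM; a drop in luminescence marks cytotoxicity and a rise apparent proliferation; nearly all actives have a fitted effect of over 55% in size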
Summary of the method: as §1

[5] = qHTS of pediatric cancer cell lines to identify multiple opportunities for drug repurposing: Primary screen for Rh18 cells (AID 1347102); further: nearly all actives have a fitted effect of over 65% in size; further: potency means the concentration at half of the fitted maximal effect
Summary of the method: as §1

[6] = qHTS of pediatric cancer cell lines to identify multiple opportunities for drug repurposing: Primary screen for Rh41 cells (AID 1347108); further: nearly all actives have a fitted effect of over 70% in size; further: potency means the concentration at half of the fitted maximal effect
Summary of the method: as §3

[7] = qHTS of pediatric cancer cell lines to identify multiple opportunities for drug repurposing: Primary screen for OHS-50 cells (AID 1347103); further: nearly all actives have a fitted effect of over 40% in size; further: potency means the concentration at half of the fitted maximal effect
Summary of the method: as §2

[8] = qHTS of pediatric cancer cell lines to identify multiple opportunities for drug repurposing: Primary screen for Rh30 cells (AID 1347107); further: series mostly up to about 46 µM; nearly all actives have a fitted effect of over 75% in size
Summary of the method: as §1

[9] = qHTS of pediatric cancer cell lines to identify multiple opportunities for drug repurposing: Primary screen for RD cells (AID 1347104); further: nearly all actives have a fitted effect of over 55% in size; further: potency means the concentration at half of the fitted maximal effect
Summary of the method: as §3

| SMILES | Potency [1] | Potency [2] | Potency [3] | Potency [4] | Potency [5] | Potency [6] | Potency [7] | Potency [8] | Potency [9] |
| --- | --- | --- | --- | --- | --- | --- | --- | --- | --- |
| CN(C)c1ccc(-c2nc3ncc(Cl)c(N4CCN(CC(=O)Nc5nccs5)CC4)c3[nH]2)cc1 | 0.833 µM (active) | inactive | inactive | inactive | – | – | – | – | – |
| CNC(=O)[C@H](Cc1ccccc1)NC(=O)[C@H](CC(C)C)[C@H](CSc1cccs1)C(=O)NO | inactive | – | inactive | inactive | inactive | – | – | – | – |
| NS(=O)(=O)c1ccc(Nc2nc(OCC3CCCCC3)c3[nH]cnc3n2)cc1 | 16.6 µM (active) | inactive | inactive | inactive | – | inactive | – | – | – |
| CCC(c1ccc(O)cc1)C(CC)c1ccc(O)cc1 (stereo not drawn) | inactive | – | – | inactive | inactive | inactive | 27.3 µM (active) | inactive | – |
| CC[C@]1(O)C[C@H]2CN(CCC3=c4ccccc4=N[C]3[C@@](C(=O)OC)(c3cc4c(cc3OC)N(C)[C@H]3[C@@](O)(C(N)=O)[C@H](O)[C@]5(CC)C=CCN6CC[C@]43[C@@H]65)C2)C1 | 0.0166 µM (active) | 0.122 µM (active) | – | – | – | – | 0.0685 µM (active) | inactive | 0.0332 µM (active) |
| CN(C)S(=O)(=O)c1ccc2c(c1)C(=Cc1cc3c([nH]1)CCCC3)C(=O)N2 | 2.35 µM (active) | – | inactive | – | inactive | – | – | – | – |
| CCCCn1c(=O)n(Cc2ccccc2F)c(=O)c2[nH]c(Cc3ccc(NC(C)=O)cc3)nc21 | inactive | – | 18.7 µM (active) | inactive | inactive | – | – | – | – |
| N#CC(c1ccc(Cl)cc1)c1c(Cl)cc(-n2ncc(=O)[nH]c2=O)cc1Cl (stereo not drawn) | 7.43 µM (active) | 21.7 µM (active) | 14.8 µM (active) | inactive | – | – | 15.3 µM (active) | – | – |
| C[C@H]1COC2=C1C(=O)C(=O)c1c2ccc2c1CCCC2(C)C | inactive | – | inactive | inactive | inactive | – | inactive | inactive | inactive |
| C[C@]12C=CC(=O)C=C1CC[C@@H]1[C@@H]2[C@@H](O)C[C@@]2(C)[C@@H]1CC[C@]2(O)C(=O)CO | 23.5 µM (active) | – | inactive | inactive | inactive | – | inactive | inactive | inactive |
| CCc1cc(-c2n[nH]c(C)c2-c2ccc3c(c2)OCCO3)c(O)cc1O | 5.9 µM (active) | – | – | inactive | 6.62 µM (active) | – | 9.68 µM (active) | inactive | – |
| CCC(C)SSc1ncc[nH]1 (stereo not drawn) | 14.8 µM (active) | – | 23.5 µM (active) | inactive | – | – | 15.3 µM (active) | inactive | 26.4 µM (active) |
| CN1CCN(c2cccc(Nc3nc4c(-c5ccc(S(C)(=O)=O)cc5)cccn4n3)c2)CC1 | 13.2 µM (active) | – | – | inactive | 18.7 µM (active) | 18.7 µM (active) | 7.69 µM (active) | – | – |
| CC(C)n1c(C=C[C@H](O)C[C@H](O)CC(=O)O)c(-c2ccc(F)cc2)c2ccccc21 | inactive | – | 1.48 µM (active) | – | 5.9 µM (active) | inactive | 4.32 µM (active) | inactive | – |
| Cc1ccc(C(=O)N(CCCN)[C@@H](c2nc3cc(Cl)ccc3c(=O)n2Cc2ccccc2)C(C)C)cc1 | 0.001 µM (active) | 0.001 µM (active) | – | inactive | – | – | 0.001 µM (active) | inactive | – |
| c1cc(OCCN2CCCCC2)cc(-c2n[nH]c3ccc(-c4ncn[nH]4)cc23)c1 | 14.8 µM (active) | – | inactive | inactive | – | inactive | 6.85 µM (active) | inactive | inactive |
| CC1=C[C@@H]2[C@@H]([C@@H](O)C[C@@]3(C)[C@H]2C[C@@H](C)[C@]3(O)C(=O)CO)[C@@]2(C)Cc3cnn(-c4ccccc4)c3C=C12 | 23.5 µM (active) | – | – | inactive | inactive | – | – | – | 29.6 µM (active) |
| O=C(c1ccc(C=Cc2n[nH]c3ccccc23)cc1)N1CCNCC1 | 0.833 µM (active) | – | – | inactive | inactive | – | 2.17 µM (active) | – | – |
| COc1c(C)c2c(c(O)c1CC=C(C)CCC(=O)O)C(=O)OC2 | 3.32 µM (active) | – | – | inactive | inactive | inactive | – | inactive | – |
| NCc1c[nH]c(=S)n1[C@H]1CCc2c(F)cc(F)cc2C1 | 23.5 µM (active) | – | – | – | 16.6 µM (active) | – | – | – | 33.2 µM (active) |
| COc1ccc(C=CC(=O)Nc2ccccc2C(=O)O)cc1OC | inactive | inactive | inactive | inactive | – | inactive | inactive | – | – |
| CC1C(=O)OC2C(O)C34C5CC(C(C)(C)C)C36C(OC(=O)C6O)OC4(C(=O)O5)C12O (stereo not drawn) | 20.9 µM (active) | – | inactive | inactive | inactive | inactive | inactive | inactive | – |
| COc1cc2nccc(Oc3ccc(NC(=O)Nc4ccc(F)cc4F)c(F)c3)c2cc1OC | 0.833 µM (active) | inactive | 9.35 µM (active) | inactive | – | – | 1.53 µM (active) | – | – |
| Nc1ncnc2c1c(-c1cccc(OCc3ccccc3)c1)cn2C1CC(CN2CCC2)C1 (stereo not drawn) | 4.69 µM (active) | inactive | – | inactive | – | 2.96 µM (active) | 0.968 µM (active) | – | 7.43 µM (active) |
| C=CC[N+]1([C@H]2C[C@H]3[C@@H]4CC[C@H]5C[C@H](O)[C@@H](N6CCOCC6)C[C@]5(C)[C@@H]4CC[C@]3(C)[C@H]2OC(C)=O)CCCC1 | inactive | – | – | inactive | inactive | – | inactive | – | – |
| CCCCCCOC(=O)N=C(N)c1ccc(NCc2nc3cc(C(=O)N(CCC(=O)OCC)c4ccccn4)ccc3n2C)cc1 | 23.5 µM (active) | – | inactive | inactive | inactive | – | – | inactive | – |
